The list is not random: actives were taken first. Their share in the collection is about 5.7%.
HEK293 tox: qHTS of GLP-1 Receptor Inverse Agonists: Cytotox Screen | HEK293 cAMP-luciferase reporter cells, luminescence, 24 h | 410,000 compounds, 0.13% hits | AID 624418, 2012 | Potency, µM (top dose mostly 38.3 µM), without a hit: top-dose activity change, negative = inhibition, most hits filed as inhibitors;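 further: loss of luciferase light is scored as toxicity; potency means the concentration at half of the fitted maximal effect; on the % scale 0 is the no-effect control and ±100 the full control effect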
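Here, cytotoxicity is scored as loss of luminescence. The MLSMR collection was tested on cells seeded in medium containing 10% Nu serum, with a 24 hr compound exposure preceded by 12 hours of culture.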
D3 antag: qHTS of D3 Dopamine Receptor Antagonist: qHTS; D(3) dopamine receptor (Homo sapiens), P35462; 360,000 compounds, 2.5% hits; max response, negative = inhibition, %; D3R cells, DiscoveRx beta-arrestin luminescence, antagonist mode; stronger effect = lower value; in the data active means max response below about -50%; inconclusive means no clear call, values can overlap the other calls; further: on the % scale 0 is the no-effect control and ±100 the full control effect
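Cells expressing the human receptor were seeded at 1500 cells/well, incubated overnight at 37 degrees C in 5% CO2, then exposed to library compounds with dopamine controls for 90 minutes at 37 degrees C before luminescent detection.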
ClpP mod: qHTS Assay for Activators of ClpP. ATP-dependent Clp protease proteolytic subunit (Bacillus subtilis (strain 168)), P80244. purified B. subtilis ClpP, FRET peptide cleavage, 20 min. Potency, µM (top dose mostly 57.5 µM), for inactives: top-dose activity change, negative = active. 340,000 compounds, 1.9% hits; active means well fitted falling curve with a large enough effect; inconclusive means small, poorly fitted or top-dose-only effect; inactive means no such curve, though single readings can be large or run the other way; further: potency means the concentration at half of the fitted maximal effect; the source files actives as falling curves though it sought activators and does not explain the sign; nearly all actives have a fitted effect of over 65% in size
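FRET quenching reversal measured ClpP activation: 10 microg/mL B. subtilis ClpP at pH 8 with the FRET-FV decapeptide, read at 430 nm after 320 nm excitation. The 20-min minus 0-min signal was scaled between DMSO/no-enzyme wells and ADEP (5.8 microM final).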
DRD3 agonist: qHTS of D3 Dopamine Receptor Agonist: qHTS; D(3) dopamine receptor (Homo sapiens), P35462; D3R DiscoveRx beta-arrestin cells, luminescence, 90 min; max activation, %; 410,000 compounds, 0.58% hits; AID 652048, 2013; in the data active means max activation above about 30%; further: 0% is about no effect
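Agonist-mode cell screen: cells plated at 1500/well and incubated overnight at 37 °C, then exposed to library compounds for 90 min at 37 °C. Detection reagent was added for 30–60 min at room temperature, and luminescence was read.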
GLP-1R agonist: qHTS of GLP-1 Receptor Agonists | Glucagon-like peptide 1 receptor (Homo sapiens), P43220 | AID 624172, 2012 | HEK293 GLP-1R CRE-luciferase, luminescence, 4-6 h; cells express a hypersensitive GLP-1R form | 380,000 compounds, 0.007% hits | Potency, µM (top dose mostly 45.6 µM), without a hit: at the top dose activation, usual class: activators; further: potency means the concentration at half of the fitted maximal effect; % of control where 0% means no effect
GLP-1R inv ag: qHTS of GLP-1 Receptor Inverse Agonists (Inhibition Mode). Glucagon-like peptide 1 receptor (Homo sapiens), P43220. HEK293 GLP-1R CRE-luciferase, luminescence, 24 h; GLP-1R form is constitutively active. Potency, µM (highest dose often 38.3 µM), inactives show top-dose activity change, negative = inhibition, usual class: inhibitors. 410,000 compounds, 1.6% hits. AID 624417, 2012; further: potency means the concentration at half of the fitted maximal effect; on the % scale 0 is the no-effect control and ±100 the full control effect; nearly all actives have a fitted effect of over 55% in size
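HEK293 cells stably co-expressing a cAMP-responsive luciferase reporter and constitutively active GLP-1R were seeded, incubated 12 h, then exposed to compounds for 24 h at 37 C. Luminescence was read 12 min after detection reagent; inverse agonists lower signal.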
An asterisk follows results filed as active; ? = inconclusive; . = not tested or not shown; ! = a repeat was not active. Unless noted, the call rests on the fitted dose curve; in most records, active means well fitted curve in the direction sought with a large enough effect; inconclusive means small, poorly fitted or top-dose-only effect, or another doubt; inactive means no such curve, though single readings can be large; an effect the other way counts as inactive or inconclusive.

SMILES | HEK293 tox | D3 antag | ClpP mod | DRD3 agonist | GLP-1R agonist | GLP-1R inv ag
Cc1cc(C(=O)COC(=O)c2ccc[nH]c2=O)c(C)n1-c1ccccc1F | 6% | -1 | -1% | 0 | -6% | -22%
O=C1N/C(=N\N=C\c2ccco2)SC1Cc1ccccc1[N+](=O)[O-] (stereo unspecified) | 4µM* | -7 | -1% | 0 | -6% | 7.1µM*
COc1ccc2[nH]c(C)cc(=O)c2c1 | 6% | 10 | 25µM* | -9 | 25% | 15%
CC1CCc2sc(C(=O)NN=C3CCC(c4ccccc4)CC3)cc2C1 (stereo unspecified) | 2% | -1 | -1% | -5 | 1% | 20%
O=C(Oc1cccc2cccnc12)c1ccco1 | ? | ? | 1% | -13 | -1% | 10µM*
CCOc1ccc(C2c3[nH]c4ccccc4c3CCN2C(=O)CCC2CCCC2)cc1 (stereo unspecified) | 1% | . | -3% | -17 | . | 1.3µM*
CCc1nc2c(OCc3cccc(Cl)c3)cccn2c1N(C)C(=O)c1ccncc1 | 2% | ? | -2% | -4 | -6% | 16%
CCSC1=NC2(CCCCC2)Nc2sc3c(c21)CCCC3 | 5% | -61* | -9% | 0 | 11% | ?
COc1ccc(-c2cccc(NS(=O)(=O)c3cc(C)ccc3OC)c2)nn1 | 7% | . | -2% | -11 | . | 1%
Cc1ccc(O)c(-c2cc(-c3cccc(Br)c3)n[nH]2)c1 | -37% | 0 | . | 1 | 19% | 10µM*
COc1ccc(-c2oc3c(c2-c2cnc(OC)nc2)C(O)CC3)cc1 (stereo unspecified) | -17% | ? | 8% | -10 | -7% | -4%
CCOC(=O)c1cnn(-c2nc(-c3cccc(F)c3)cs2)c1C(F)(F)F | 9% | 44 | 28µM* | 1 | 3% | -3%
COc1cccc(-n2c(=O)c3c(C)c(C(=O)N(C)C)sc3n(Cc3ccc(F)cc3Cl)c2=O)c1 | 3% | . | 1% | -11 | . | 1%
CCOC(=O)Cc1csc(SCC(=O)Nc2cc(Cl)ccc2Oc2ccccc2)n1 | 26% | -2 | -3% | 3 | -2% | 10µM*
CCCCC/C=C/C/C=C/CCCCCCCC(=O)NC(C)c1ccccc1 (stereo unspecified) | . | . | . | . | 6% | .
Cc1ccc(C(OCC(O)CNC(C)c2ccccc2)c2ccccc2)cc1 (stereo unspecified) | ? | -7 | . | 0 | 3% | ?
CCc1ccccc1OCCCN1CCCC1 | 1% | ? | -1% | -2 | -8% | -7%
COc1ccccc1N1CCN(Cc2nc(N)nc(Nc3ccc(C)c(Cl)c3)n2)CC1 | 15% | -5 | -2% | -11 | -24% | 2.2µM*
Cc1ccc(S(=O)(=O)N2CCCC2C(=O)Nc2nc3c(s2)CCCC3)cc1 (stereo unspecified) | -14% | 5 | 1% | -2 | 11% | ?
CCCCCCCCOc1ccc(C2OC34CCCCC3C(C#N)(C#N)C2(C#N)C(=N)O4)cc1 (stereo unspecified) | 275% | 7 | 20µM* | 6 | -5% | 2%
COc1ccc(CC(N)c2csc(NC(=O)Nc3ccccc3C(C)C)n2)cc1 (stereo unspecified) | 0% | -55* | -1% | -13 | 2% | -14%
COc1ccccc1NS(=O)(=O)c1cc(C(=O)NC2CCN(Cc3ccccc3)CC2)ccc1C | -38% | -92* | 0% | -15 | 0% | ?
CN(C)c1ccc(CNc2nc3cc(-c4ccc(F)cc4)sc3c(=O)n2C)cc1 | 35% | 17 | -7% | -1 | -3% | -25%
CN(C)CCCNC(=O)N1c2ccccc2Sc2ccccc21 | ? | ? | . | -23 | 9% | ?
COc1cc(C(=O)NCC(c2cccs2)N2CCc3ccccc32)cc(OC)c1OC (stereo unspecified) | -2% | 2 | . | 6 | 11% | ?
SMILES | HEK293 tox | D3 antag | ClpP mod | DRD3 agonist | GLP-1R agonist | GLP-1R inv ag
CCOc1cc(/C=N/NC(=O)c2cccc([N+](=O)[O-])c2)ccc1OS(=O)(=O)c1ccccc1 | -8% | -61* | -2% | -2 | 0% | -23%
COCCCNC(=O)c1ccc(N2CCOCC2)c(NS(=O)(=O)c2ccc(OC)cc2)c1 | -8% | -73* | -3% | 5 | -2% | 0%
Cc1cccc(C)c1NC(=O)COC(=O)CCC(=O)c1cccs1 | 1% | 2 | 0% | 14 | 0% | -2%
COc1cc(/C=C/C(=O)Nc2nnc(C(C)(C)C)s2)cc(OC)c1OC | -7% | 25 | 32µM* | 14 | 1% | 10%
CCOC(=O)c1c(-c2ccc(OC)cc2)csc1NC(=O)CSc1ccccc1 | 4% | 17 | -10% | -7 | 0% | 4.5µM*
Cc1cc(C(=O)CSc2n[nH]c(N)n2)c(C)n1-c1ccc(F)cc1 | 6% | -26 | 0% | -4 | 20% | 0%
CCN(CCC(=O)Nc1cc([N+](=O)[O-])ccc1OC)Cc1ccccc1 | 0% | -81* | -21% | -25 | 0% | -20%
Oc1ccc(Cl)cc1C1C=C(c2ccc3c(c2)OCO3)NC(c2ccc(C(F)(F)F)cc2)N1 (stereo unspecified) | . | . | 1% | . | . | .
Cc1cc(C)c(C#N)c(SCC(=O)Nc2ccc(S(=O)(=O)Nc3onc(C)c3C)cc2)n1 | 2% | -54* | -1% | 4 | 6% | 0%
COc1ccc(OC)c(-c2csc(NC(=O)Cc3ccccc3)n2)c1 | 14% | 4 | . | -6 | 19% | ?
CN1CCN(c2ccc(Cl)cc2NC(=O)c2ccc(=O)n(C)n2)CC1 | 3% | -13 | 1% | -5 | -3% | 10µM*
Cn1cnc([N+](=O)[O-])c1S(=O)(=O)Oc1ccc(Cl)cc1 | ? | -89* | . | -13 | -5% | ?
CN(C)CCCN1c2ccc(O)cc2Sc2ccc(Cl)cc21 | ? | -110* | -1% | -8 | 8% | ?
COc1ccc(NC(=S)N2CCN(S(=O)(=O)c3ccc(F)cc3)CC2)cc1 | -6% | -11 | 0% | -1 | -6% | -18%
CCOc1ccc(CCNC(=O)CCc2nc(-c3ccc(C)cc3)no2)cc1OCC | 13% | -21 | -15% | 4 | 10% | 0%
CCOc1ccc(CCNC(=O)Nc2cccc(OC)c2)cc1OCC | -18% | 15 | 1% | -5 | -3% | 11µM*

Source: PubChem BioAssay (National Center for Advancing Translational Sciences (NCATS))
